Measurements published in PubChem BioAssay AID1779 (Sanford-Burnham Center for Chemical Genomics, 2009).
Among all 290,000 compounds or so, about 160 (0.055%) were called active. This excerpt belongs to a sample that is enriched for actives. Values without a mark were called inactive. No stated cut-off is given here; in the data, active means inhibition above about 50%; inactive means the rest.

Molecular target: Tyrosine-protein phosphatase non-receptor type 22 (Homo sapiens) (UniProt Q9Y2R2)
Experiment: PTPN22 lymphoid phosphatase activity blockers – biochemical, fluorescence intensity, uHTS (AID 1779);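 further: plate controls were vehicle with enzyme for no effect and no enzyme for full effect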
Details: recombinant LYP phosphatase, at 11.5 µM, stronger effect = higher value

Sequence of Tyrosine-protein phosphatase non-receptor type 22 (Homo sapiens) (Q9Y2R2 whole entry, looked up): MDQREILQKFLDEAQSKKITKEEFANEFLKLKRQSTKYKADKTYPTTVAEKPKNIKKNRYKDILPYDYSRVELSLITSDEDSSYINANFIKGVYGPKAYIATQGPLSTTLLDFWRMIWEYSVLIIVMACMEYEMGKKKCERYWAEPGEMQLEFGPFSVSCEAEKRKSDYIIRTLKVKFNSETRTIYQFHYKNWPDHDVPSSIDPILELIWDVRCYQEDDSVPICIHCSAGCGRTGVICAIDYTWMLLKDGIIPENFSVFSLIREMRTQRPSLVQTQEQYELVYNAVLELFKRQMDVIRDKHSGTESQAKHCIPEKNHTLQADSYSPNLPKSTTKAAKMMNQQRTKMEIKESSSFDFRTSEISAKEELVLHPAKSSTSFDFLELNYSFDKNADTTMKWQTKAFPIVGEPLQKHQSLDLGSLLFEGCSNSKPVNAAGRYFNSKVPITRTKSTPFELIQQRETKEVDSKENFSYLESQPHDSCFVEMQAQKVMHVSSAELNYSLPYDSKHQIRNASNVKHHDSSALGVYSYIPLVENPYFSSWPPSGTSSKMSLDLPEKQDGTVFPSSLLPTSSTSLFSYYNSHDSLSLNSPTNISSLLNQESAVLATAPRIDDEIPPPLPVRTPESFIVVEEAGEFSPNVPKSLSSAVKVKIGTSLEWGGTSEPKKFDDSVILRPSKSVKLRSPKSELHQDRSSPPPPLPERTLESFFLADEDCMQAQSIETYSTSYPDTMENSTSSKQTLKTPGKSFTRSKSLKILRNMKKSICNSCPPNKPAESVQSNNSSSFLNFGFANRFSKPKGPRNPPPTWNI

Compound | inhibition
Cc1c(N=Nc2ccc(O)cc2)c(=O)n(-c2ccccc2)n1C | -2.3%
Cc1c([N+](=O)[O-])cc(C(=O)NCc2ccc(F)cc2)cc1[N+](=O)[O-] | -4.5%
O=C(c1ccc2c(c1)OCO2)N1CCC2(CC1)Oc1ccc(Cl)cc1C(=O)C21CC(c2ccccc2)=NO1 (stereo not given) | 5.7%
CCCNS(=O)(=O)c1ccc(NC(=O)c2cccnc2)cc1 | -7.3%
COc1cc(/C=N/NC(=O)c2cc(-c3ccccc3)nc3ccccc23)ccc1O | -1.5%
CCN(CC(=O)N1CCOCC1)S(=O)(=O)c1ccc2ccccc2c1 | -8.1%
O=C(c1cc2cc(F)ccc2[nH]1)N1CCN(C(=O)c2ccco2)CC1 | 95.1% (active)
O=c1c(Cc2ccc(F)cc2)c(O)ccn1C1CC1 | -9%
O=C(COc1ccc(S(=O)(=O)N2CCOCC2)cc1Cl)NCC1CCCO1 (stereo not given) | -12%
c1ccc2c(c1)NC1(CCCC1)n1c-2nc2ccccc21 | -16.8%
COc1cc2c(cc1OC)C(C(=O)N1CCCC1)C(c1ccccc1F)N(C)C2=O (stereo not given) | -2.7%
CCOC(=O)c1c(NC(=O)COc2ncnc3ccccc23)sc(C)c1C | 3.4%
COc1ccc(N2CCN(CCOc3ccc4c(C)cc(=O)oc4c3)CC2)cc1 | 67.7% (active)
COc1cc(OC)cc(C(=O)NCCN2C(=O)S/C(=C\c3cccs3)C2=O)c1 | 0.8%
CC(Oc1ccc([N+](=O)[O-])cc1Cl)C(=O)Nc1ccc(C(N)=O)cc1 (stereo not given) | -5.5%
COCCNC(=O)c1ccc2c(Cl)c3c(nc2c1)CCC3 | -7.1%
Cc1noc(NS(=O)(=O)c2ccc(NC(=O)c3nn(-c4ccccc4)ccc3=O)cc2)c1C | 53.3% (active)
CC(C)CC(=O)Nc1ccc(C(=O)CN2CCN(c3ccc(O)cc3)CC2)cc1 | -9.4%
Cn1c(SCC(=O)N2CCN(c3ccccc3)CC2)nnc1-c1ccccc1 | -8.4%
CCOC(=O)c1sc2nc3c(SCCC(=O)O)cc(C(=O)c4cc(OC)ccc4O)cn3c(=O)c2c1C | 53.3% (active)

Compound | inhibition
CN1CCN(C(=O)c2cc3cc(F)ccc3[nH]2)CC1 | -9.9%
COc1cc(/C=C2\SC(=O)N(Cc3ccc(F)cc3)C2=O)cc([N+](=O)[O-])c1O | 0.7%
COC(=O)C(C(=O)NCC1CCCO1)C1CCCC1 (stereo not given) | -6.5%
CCOC(=O)c1cc(-c2ccccc2)sc1NC(=S)Nc1cccc(C)n1 | 5.7%
CCCCOc1ccc(CN2CCSCC2)cc1 | -4.9%
COCCCNc1nc2c(-c3ccc(C)cc3)nnn2c2ccccc12 | -6.1%
COc1ccc2[nH]c(C)c(CCNC(=S)Nc3cc(C)ccc3C)c2c1 | 83.2% (active)
COc1ccc(C2SCC(=O)N2CCCN(C)C)cc1 (stereo not given) | 50.7% (active)
COc1ccc(Cn2c3nc4ccccc4nc3c3c(=O)n(Cc4ccco4)cnc32)cc1 | 24.1%
CC(=O)Nc1ccc(SCC(=O)Nc2ccc(Cl)cn2)cc1 | 77.1% (active)
O=C(O)c1cccc(NC(=O)c2ccc3c(c2)C(=O)N(c2cccc([N+](=O)[O-])c2)C3=O)c1 | -2%
COC(=O)C(C(=O)NCC1CCCO1)C1CCCCCC1 (stereo not given) | 86.6% (active)
COc1ccc(C(CC(=O)N2CCCCC2)c2c(OC)cc(OC)c3ccc(=O)oc23)cc1 (stereo not given) | -2.3%
N#CC(C(=O)NC1CCCCC1)=C1CCCCC1 | 62.7% (active)
CS(=O)(=O)N(CC(=O)N1CCN(c2cccc(Cl)c2)CC1)c1cccc(F)c1 | 4.5%
COc1ccccc1CNC(=O)c1cc2sccc2n1C | -5.5%
CCOC(=O)c1cnc2c(C)c(C)ccc2c1NCCN1CCOCC1 | -7.3%
Cc1ccc(OCC(=O)N/N=C/c2ccco2)cc1 | -5.1%
O=C(N=C1c2ccccc2CN1c1cccc(Cl)c1)c1cccnc1 | -6.2%
Cc1ccc2[nH]c(=O)cc(C(=O)OCC(=O)c3ccccc3)c2c1 | 70.6% (active)

Compound | inhibition
Cc1cc(C)cc(Cn2ncc(Cl)c(Cl)c2=O)c1 | -5.9%
O=C(CSc1ccc2c(c1)OCCO2)Nc1ccc(Cl)cn1 | -8.6%
O=C(NCc1ccc(F)cc1)c1c2c(nc3ccccc13)CCC2 | 3.5%
CC(c1ccccc1)n1c(N2CCN(C)CC2)nc2c1c(=O)[nH]c(=O)n2C (stereo not given) | -0.2%
CN1CCN(S(=O)(=O)c2cccc(C(=O)NCCOc3ccccc3F)c2)CC1 | -15.4%
O=S(=O)(CCc1ccncc1)C1Cc2cccc3cccc1c23 (stereo not given) | -6.1%
CCOC(=O)N1CCN(S(=O)(=O)c2cc(Br)cc3c2N(C(C)=O)C(C)C3)CC1 (stereo not given) | 3%
Cc1csc2ncc(C(=O)N3CCCc4ccccc43)c(=O)n12 | -4%
O=C(O)CCCNc1cc(N2CCN(C(=O)c3ccco3)CC2)c2noc3c2c1C(=O)c1ccccc1-3 | 2.4%
CSc1ccccc1NC(=O)CSc1nnc(Cc2ccccc2)o1 | -12.7%
O=C(O)c1ccc(-n2cccc2/C=C2/NC(=O)N(c3cccc(Cl)c3)C2=O)cc1 | 6.2%
Cc1c(N=Cc2cc(Br)cc(Br)c2O)cccc1C(=O)O | -7.4%
COc1ccc(C2CC23N=C(c2ccccc2)OC3=O)cc1 (stereo not given) | -2.9%
CCOC(=O)c1ccc(NC(=O)c2nn(CC)cc2Br)cc1 | -4.5%
COc1cccc(-c2onc3ccc(C(=O)/C=C/N(C)C)cc23)c1 | 2.8%
CN1CCN(c2ccccc2NC(=O)Cc2ccc(Cl)cc2)CC1 | -9.1%
Cc1ccc(S(=O)(=O)NC(=O)Nc2nnc(C3CC3)s2)cc1 | -9.1%
COc1ccc(N2CCN(C(=O)c3ccc(S(=O)(=O)N4CCCC4)cc3)CC2)cc1 | -0.4%
Cc1cc([N+](=O)[O-])ccc1NC(=O)CCC(=O)N1CCCCC1 | -5.2%
CCOC(=O)C1CCN(C(=O)Nc2ccc3nc(-c4ccco4)c(-c4ccco4)nc3c2)CC1 | 53.4% (active)
